Test results reported in PubChem BioAssay (NCATS).
Inconclusive results are not listed. Activity calls are given as the source filed them. Unless noted, calls come from the whole dose curve; as a rule, active = well fitted cell-killing curve with a large enough effect; inconclusive = small, poorly fitted or top-dose-only effect, or effect the other way; inactive = no such curve, though single readings can be large or run the other way.

What was measured:
[1] = Quantitative High-Throughput drug screen in 47 multiple myeloma cell lines against the NCATS MIPE library collection: L363_DSMZ cell viability assay (AID 1918984); note: nearly all actives have a fitted effect of over 40% in size
How it was run: (§1)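 Inhibition of viability over 48 h was scored by ATP content (CellTiter-Glo) in 500-cell wells. Zero and full viability were defined by media-only and DMSO-only wells.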

[2] = Quantitative High-Throughput drug screen in 47 multiple myeloma cell lines against the NCATS MIPE library collection: OCIMY7_PLB cell viability assay (AID 1918987); note: nearly all actives have a fitted effect of over 65% in size
How it was run: as §1

[3] = Quantitative High-Throughput drug screen in 47 multiple myeloma cell lines against the NCATS MIPE library collection: XG6_PLB cell viability assay (AID 1919865); note: nearly all actives have a fitted effect of over 40% in size
How it was run: as §1

[4] = Quantitative High-Throughput drug screen in 47 multiple myeloma cell lines against the NCATS MIPE library collection: XG1_PLB cell viability assay (AID 1919866); note: nearly all actives have a fitted effect of over 35% in size
How it was run: as §1

[5] = Quantitative High-Throughput drug screen in 47 multiple myeloma cell lines against the NCATS MIPE library collection: VP6_DJ cell viability assay (AID 1919867); note: nearly all actives have a fitted effect of over 40% in size
How it was run: as §1

[6] = Quantitative High-Throughput drug screen in 47 multiple myeloma cell lines against the NCATS MIPE library collection: UTMC2_PLB cell viability assay (AID 1919868); details: CellTiter-Glo ATP luminescence, 48 h; viability (% of DMSO control): at 45.8 µM (top of the series) unless noted; note: nearly all actives have a fitted effect of over 55% in size
How it was run: as §1

[7] = Quantitative High-Throughput drug screen in 47 multiple myeloma cell lines against the NCATS MIPE library collection: PE2_PLB cell viability assay (AID 1919869); note: nearly all actives have a fitted effect of over 35% in size
How it was run: as §1

[8] = Quantitative High-Throughput drug screen in 47 multiple myeloma cell lines against the NCATS MIPE library collection: PCM6_Riken cell viability assay (AID 1919870); note: nearly all actives have a fitted effect of over 30% in size
How it was run: as §1

[9] = Quantitative High-Throughput drug screen in 47 multiple myeloma cell lines against the NCATS MIPE library collection: RPMI8226_ATCC cell viability assay (AID 1919871); note: nearly all actives have a fitted effect of over 30% in size
How it was run: as §1

[10] = Quantitative High-Throughput drug screen in 47 multiple myeloma cell lines against the NCATS MIPE library collection: OPM2_DSMZ cell viability assay (AID 1919872); note: nearly all actives have a fitted effect of over 30% in size
How it was run: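 Myeloma cells (500 per well) were exposed to MIPE 4.0 compounds by pin transfer and incubated 48 hours at 37C, 5% CO2. Viability was read as ATP by CellTiter-Glo luminescence, normalised to DMSO (100%) and media-only (0%) wells.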

[11] = qHTS drug screen for cell cycle checkpoint inhibitors in PARPi-resistant BRCA-mutant ovarian cancer cell lines. (AID 1963452; calls by dose curve); details: PEO1/OlaR viability, CellTiter-Glo luminescence, 96 h; for Z-AUC: stronger effect = lower value
How it was run: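 PEO1, PEO4 and PEO1/OlaR ovarian cancer cells, 600 per well, exposed 96 h at 37C to a dilution series. Viability read by CellTiter-Glo luminescence, normalized to DMSO and empty wells; activity summarized as Z-AUC.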

[12] = Quantitative High-Throughput drug screen in 47 multiple myeloma cell lines against the NCATS MIPE library collection: OCIMY5_PLB cell viability assay (AID 1918988); note: nearly all actives have a fitted effect of over 65% in size
How it was run: as §1

[13] = Quantitative High-Throughput drug screen in 47 multiple myeloma cell lines against the NCATS MIPE library collection: SKMM1_PLB cell viability assay (AID 1919863); details: SKMM1 myeloma viability, CellTiter-Glo ATP, 48 h; viability: stronger effect = lower value; note: nearly all actives have a fitted effect of over 35% in size
How it was run: as §1

[14] = Quantitative High-Throughput drug screen in 47 multiple myeloma cell lines against the NCATS MIPE library collection: U266_ATCC cell viability assay (AID 1919864); note: nearly all actives have a fitted effect of over 35% in size
How it was run: as §1

[15] = Quantitative High-Throughput drug screen in 47 multiple myeloma cell lines against the NCATS MIPE library collection: KMS11_JCRBsus cell viability assay (AID 1919873); note: nearly all actives have a fitted effect of over 50% in size
How it was run: as §1

[16] = Quantitative High-Throughput drug screen in 47 multiple myeloma cell lines against the NCATS MIPE library collection: KMS28BM_JCRB cell viability assay (AID 1919874); note: nearly all actives have a fitted effect of over 35% in size
How it was run: as §1

[17] = Quantitative High-Throughput drug screen in 47 multiple myeloma cell lines against the NCATS MIPE library collection: OPM1_PLB cell viability assay (AID 1918989); note: nearly all actives have a fitted effect of over 40% in size
How it was run: as §1

[18] = Quantitative High-Throughput drug screen in 47 multiple myeloma cell lines against the NCATS MIPE library collection: KMS34_JCRB cell viability assay (AID 1918985); note: nearly all actives have a fitted effect of over 40% in size
How it was run: as §1

[19] = measured here: PEO1 parental Z-AUC
Potency is the fitted concentration of half-maximal effect.

COc1cc(C(C)C)c2c(c1)S(=O)(=O)N(COc1cc(=O)n3cccc(OCCN4CCCCC4)c3n1)C2=O
active: Potency [1] 18.7 µM | Potency [2] 11.8 µM | Potency [3] 0.833 µM | Potency [4] 2.09 µM | Potency [5] 16.6 µM | Potency [6] 26.4 µM | Potency [7] 18.7 µM | Potency [8] 18.7 µM
0.892: Z-AUC ([11]; measured here: PEO4 Z-AUC)
inactive: Potency [9] | Potency [10] | Z-AUC [11] 1.15
1.06: Z-AUC [11, 19]

Cc1cc(Nc2cc(CN3CCOCC3)c3nc(C)c(Cc4ccc(Cl)cc4F)n3n2)n[nH]1
-1.95: Z-AUC ([11]; measured here: PEO4 Z-AUC)
active: Potency [2] 2.64 µM | Potency [12] 3.32 µM | Potency [13] 16.6 µM | Potency [14] 20.9 µM | Potency [3] 13.2 µM | Potency [4] 0.833 µM | Potency [5] 13.2 µM | Potency [7] 5.26 µM | Potency [9] 2.35 µM | Potency [15] 1.18 µM | Potency [16] 14.8 µM
inactive: Potency [10] | Z-AUC [11] -0.469
-0.486: Z-AUC [11, 19]

C[C@@H]1COC(Nc2ccc3ncnc(Nc4ccc(OCc5nccs5)c(Cl)c4)c3c2)=N1
-1.07: Z-AUC ([11]; measured here: PEO4 Z-AUC)
active: Potency [1] 9.35 µM | Potency [12] 2.96 µM | Potency [17] 16.6 µM | Potency [14] 18.7 µM | Potency [3] 0.0372 µM | Potency [4] 0.105 µM | Potency [5] 3.72 µM | Potency [6] 2.96 µM | Potency [7] 4.18 µM | Potency [8] 2.96 µM | Potency [9] 33.2 µM | Potency [10] 26.4 µM | Potency [15] 18.7 µM | Potency [11] 13.8 µM
-1.34: Z-AUC [11, 19]

CCN1CCN(Cc2ccc(-c3cc4c(N[C@H](C)c5ccccc5)ncnc4[nH]3)cc2)CC1
inactive: Z-AUC [11] -1.03
-0.489: Z-AUC ([11]; measured here: PEO4 Z-AUC)
active: Potency [1] 0.0235 µM | Potency [17] 0.372 µM | Potency [14] 0.166 µM | Potency [6] 0.662 µM | Potency [8] 1.66 µM | Potency [15] 3.72 µM | Potency [16] 2.96 µM
0.0439: Z-AUC [11, 19]

O=C(O)C1(Cc2cccc(Nc3nccs3)n2)CCC(Oc2cccc(Cl)c2F)CC1 (stereo unspecified)
inactive: Potency [14] | Potency [9] | Z-AUC [11] -0.463
-1.84: Z-AUC ([11]; measured here: PEO4 Z-AUC)
-1.23: Z-AUC [11, 19]
active: Potency [2] 0.296 µM | Potency [12] 0.662 µM | Potency [3] 0.209 µM | Potency [4] 0.0526 µM | Potency [5] 0.148 µM | Potency [6] 0.0372 µM | Potency [15] 0.296 µM | Potency [16] 0.332 µM

Clc1ccc2ncc(-c3cccc(NC4CNC4)n3)n2c1
active: Potency [18] 8.33 µM | Potency [2] 14.8 µM | Potency [12] 23.5 µM | Potency [17] 14.8 µM | Potency [14] 18.7 µM | Potency [3] 8.33 µM | Potency [4] 14.8 µM | Potency [5] 16.6 µM | Potency [7] 16.6 µM | Potency [9] 20.9 µM | Potency [10] 23.5 µM | Potency [15] 20.9 µM
0.128: Z-AUC [11, 19]
inactive: Z-AUC [11] -0.578
-0.613: Z-AUC ([11]; measured here: PEO4 Z-AUC)

Cc1cnc(Nc2ccc(F)cc2Cl)nc1-c1c[nH]c(C(=O)N[C@H](CO)c2cccc(Cl)c2)c1
inactive: Z-AUC [11] 0.276
0.0916: Z-AUC [11, 19]
active: Potency [1] 1.32 µM | Potency [18] 23.5 µM | Potency [12] 18.7 µM | Potency [17] 20.9 µM | Potency [13] 20.9 µM | Potency [14] 20.9 µM | Potency [3] 3.72 µM | Potency [4] 13.2 µM | Potency [5] 5.26 µM | Potency [6] 18.7 µM | Potency [7] 6.62 µM | Potency [8] 18.7 µM | Potency [9] 20.9 µM | Potency [10] 18.7 µM | Potency [15] 16.6 µM | Potency [16] 20.9 µM
0.18: Z-AUC ([11]; measured here: PEO4 Z-AUC)
